Results filed as inconclusive are left out. The source made the active and inactive calls. Unless noted, calls follow the shape of the dose curve; as a rule, active = well fitted curve in the direction sought with a large enough effect in the repeat runs; inconclusive = weak or mixed curves; inactive = no such curve, though single readings can be large; an effect the other way counts as inactive or inconclusive.
Columns and labels:
[1] = qHTS assay to identify small molecule agonists of the RXR signaling pathway - cell viability counter screen (AID 1159529);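 also: HEK 293T cells carrying an RXR-alpha UAS beta-lactamase reporter; nearly all actives have a fitted effect of over 50% in size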
Summary of the method: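 In this parallel viability measure, GeneBLAzer RXR-alpha HEK 293T cells (2% charcoal-stripped FBS) were given a 5 hr preincubation, treated with compounds 16 hr at 37 C, and read by CellTiter-Glo luminescence.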

[2] = qHTS assay to identify small molecule antagonists of the retinoid acid receptor (RAR) signaling pathway - cell viability counter screen (AID 1159551); also: nearly all actives have a fitted effect of over 35% in size
Summary of the method: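 C3RL4 RARE-luciferase line; cpds + retinol 1 uM final, 6 h, 37 C/5% CO2; CellTiter-Glo ATP luminescence, 30 min RT.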

[3] = qHTS assay to identify small molecule antagonists of the retinoic acid receptor (RAR) signaling pathway (AID 1159552; also: nearly all actives have a fitted effect of over 50% in size)
Summary of the method: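 C3RL4 RARE-luc cells, overnight plating; retinol 1 uM final added right after compound; 6 hr 37 C; luciferase read at 30 min RT.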

[4] = qHTS assay to identify small molecule agonists of the retinoic acid receptor (RAR) signaling pathway (AID 1159553)
Summary of the method: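 RARE-luc C3RL4 cells; overnight attachment 37 C/5% CO2; compound (DMSO) 6 hr; luciferase reagent, 30 min RT; luminescence read-out.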

[5] = qHTS assay to identify small molecule antagonists of the estrogen related receptor (ERR) signaling pathway from Tox21 library - cell viability counter screen (AID 1224834); also: nearly all actives have a fitted effect of over 30% in size
Summary of the method: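 Multiplexed viability counter screen in ERR cells: 17.5 h compound exposure at 37 C, CellTiter-Fluor added, 30 min at 37 C/5% CO2, fluorescence read.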

[6] = target: Luciferin 4-monooxygenase (Photinus pyralis) (UniProt P08659); assay: qHTS assay to identify small molecule inhibitors of firefly luciferase (AID 1224835); also: nearly all actives have a fitted effect of over 25% in size
Sequence of Luciferin 4-monooxygenase (Photinus pyralis) (P08659 whole entry, looked up): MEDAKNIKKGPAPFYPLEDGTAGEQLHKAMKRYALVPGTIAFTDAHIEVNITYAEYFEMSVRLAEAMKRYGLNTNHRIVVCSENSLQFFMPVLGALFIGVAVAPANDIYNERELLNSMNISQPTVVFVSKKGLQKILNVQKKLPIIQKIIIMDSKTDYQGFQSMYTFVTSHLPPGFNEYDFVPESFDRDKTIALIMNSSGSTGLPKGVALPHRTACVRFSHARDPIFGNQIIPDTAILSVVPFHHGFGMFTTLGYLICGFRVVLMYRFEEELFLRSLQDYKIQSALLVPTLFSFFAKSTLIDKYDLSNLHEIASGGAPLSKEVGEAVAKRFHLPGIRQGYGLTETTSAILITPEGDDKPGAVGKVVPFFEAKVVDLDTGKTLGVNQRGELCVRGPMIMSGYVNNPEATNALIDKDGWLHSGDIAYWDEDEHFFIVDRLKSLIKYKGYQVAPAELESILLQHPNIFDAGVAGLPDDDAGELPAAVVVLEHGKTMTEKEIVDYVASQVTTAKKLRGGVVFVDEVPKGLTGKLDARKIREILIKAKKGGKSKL
Summary of the method: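 Biochemical qHTS: compounds run as interplate titrations against purified firefly enzyme, with D-luciferin and ATP each at its KM concentration. Light output recorded by CCD imaging.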

[7] = qHTS assay to identify small molecule agonists of the constitutive androstane receptor (CAR) signaling pathway - cell viability counter screen (AID 1224836); also: nearly all actives have a fitted effect of over 45% in size
Summary of the method: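 Using CellTiter-Fluor, viability of HepG2 cells harbouring hCAR and CYP2B6-2.2kb was measured following 23 h incubation with a 15-concentration compound series plus PK11195 (0.75 uM final).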

[8] = qHTS assay to identify small molecule antagonists of the constitutive androstane receptor (CAR) signaling pathway - cell viability counter screen (AID 1224837); also: nearly all actives have a fitted effect of over 45% in size
Summary of the method: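 Read-out: CellTiter-Fluor fluorescence after 23 hr at 37 C/5% CO2. Cells: HepG2 double-stable for hCAR and CYP2B6-2.2kb. Compounds tested at 15 concentrations in the presence of CITCO, final concentration 50 nM.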

[9] = target: Nuclear receptor subfamily 1 group I member 3 (Homo sapiens) (UniProt Q14994); assay: qHTS assay to identify small molecule agonists of the constitutive androstane receptor (CAR) signaling pathway (AID 1224839);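 also: HepG2 cells stably carrying human CAR and a CYP2B6 luciferase reporter; nearly all actives have a fitted effect of over 15% in size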
Sequence of Nuclear receptor subfamily 1 group I member 3 (Homo sapiens) (Q14994 whole entry, looked up): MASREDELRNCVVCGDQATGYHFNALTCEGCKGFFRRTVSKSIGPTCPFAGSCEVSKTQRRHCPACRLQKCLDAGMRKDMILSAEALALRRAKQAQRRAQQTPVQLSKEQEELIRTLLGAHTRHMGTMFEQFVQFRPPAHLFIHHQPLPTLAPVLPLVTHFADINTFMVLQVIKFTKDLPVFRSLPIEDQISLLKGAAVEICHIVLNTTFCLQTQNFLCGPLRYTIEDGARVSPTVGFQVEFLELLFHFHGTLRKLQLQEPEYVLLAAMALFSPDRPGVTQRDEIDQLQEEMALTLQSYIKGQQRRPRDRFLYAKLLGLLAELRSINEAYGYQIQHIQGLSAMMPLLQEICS
Summary of the method: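 Double-stable HepG2 cells (hCAR, CYP2B6-2.2kb) seeded 4 h before compound addition. Exposure 24 h with 0.75 uM PK11195 final. Luciferase detected by ONE-Glo.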

[10] = qHTS assay to identify small molecule antagonists of the estrogen related receptor signaling pathway with the pleiotropic PPARgamma coactivator (PGC) from Tox21 10K library - cell viability counter screen (AID 1224840; active = well fitted cell-killing curve with a large enough effect in the repeat runs, not every such curve was filed as active; also: nearly all actives have a fitted effect of over 40% in size)
Summary of the method: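 Fluorescence read-out of CellTiter-Fluor viability reagent, added after cells had been exposed to compound in DMSO for 17.5 h at 37 C; 30 min development at 37 C/5% CO2. Cells: PGC/ERR line, 2,000/well.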

[11] = target: Thyrotropin receptor (Homo sapiens) (UniProt P16473); assay: qHTS assay to identify small molecule agonists of the thyroid stimulating hormone receptor (TSHR) signaling pathway (AID 1224843; calls by dose curve; also: nearly all actives have a fitted effect of over 45% in size)
Sequence of Thyrotropin receptor (Homo sapiens) (P16473 whole entry, looked up): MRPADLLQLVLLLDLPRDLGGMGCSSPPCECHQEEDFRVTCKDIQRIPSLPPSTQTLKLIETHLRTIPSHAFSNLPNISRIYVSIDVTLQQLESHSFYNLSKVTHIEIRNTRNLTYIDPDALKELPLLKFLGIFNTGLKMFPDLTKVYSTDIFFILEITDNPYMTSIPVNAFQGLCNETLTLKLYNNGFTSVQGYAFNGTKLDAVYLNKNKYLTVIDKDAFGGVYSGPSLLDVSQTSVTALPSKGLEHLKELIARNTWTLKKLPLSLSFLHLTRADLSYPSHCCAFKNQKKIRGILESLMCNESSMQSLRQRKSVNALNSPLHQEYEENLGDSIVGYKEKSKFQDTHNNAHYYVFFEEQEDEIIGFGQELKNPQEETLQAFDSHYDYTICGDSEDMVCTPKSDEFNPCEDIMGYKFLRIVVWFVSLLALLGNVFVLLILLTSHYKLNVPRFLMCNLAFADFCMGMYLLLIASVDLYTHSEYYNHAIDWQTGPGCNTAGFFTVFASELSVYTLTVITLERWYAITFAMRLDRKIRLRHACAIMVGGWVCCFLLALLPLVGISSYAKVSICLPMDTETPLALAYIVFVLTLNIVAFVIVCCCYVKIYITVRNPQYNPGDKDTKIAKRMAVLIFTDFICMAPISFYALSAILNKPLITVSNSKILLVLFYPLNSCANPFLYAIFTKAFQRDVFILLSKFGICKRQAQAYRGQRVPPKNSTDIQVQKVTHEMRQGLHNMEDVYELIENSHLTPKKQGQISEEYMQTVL
Summary of the method: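 HEK293/TSHR, 800 cells/well; cpd 30 min RT; add cAMP-d2 + anti-cAMP-cryptate, 1 h RT; fluorescence read on plate reader. 15-pt titration, n=3.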

[12] = qHTS assay to identify small molecule agonists of the hypoxia (HIF-1) signaling pathway - cell viability counter screen (AID 1224844; calls by dose curve; also: nearly all actives have a fitted effect of over 50% in size)
Summary of the method: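 CellTiter-Glo luminescence read-out, 30 min RT, taken in the same wells as the beta-lactamase HRE reporter assay; HRE-bla ME-180 cells, 0.5% dialyzed FBS, 17 hr compound treatment at 37C, 5% CO2.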

[13] = qHTS assay to identify small molecule agonists of H2AX (AID 1224845; active = well fitted activation curve with a large enough effect in the signal ratio in the repeat runs, not every such curve was filed as active; the % refers to the signal ratio)
Summary of the method: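 Wild-type CHO-K1 cells, plated overnight, exposed 3hr at 37C to 15 concentrations (0.76% DMSO final). Lysed, then HTRF anti-pH2AX (S139) cryptate and anti-H2AX-d2 antibodies, 24 hr room temperature; 665/620 nm emission read.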

[14] = qHTS assay to identify small molecule agonists of the hypoxia (HIF-1) signaling pathway (AID 1224846; active = well fitted activation curve with a large enough effect in the signal ratio in the repeat runs, not every such curve was filed as active; the % refers to the signal ratio)
Summary of the method: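 Beta-lactamase FRET read-out (CCF4-AM substrate) from ME-180 cells carrying an HRE-driven bla reporter, after 17 hrs compound exposure at 37C/5% CO2. Cells were seeded at 2,000 per well in 0.5% dialyzed FBS medium and preincubated 5 hrs.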

[15] = qHTS assay to identify small molecule agonists of H2AX - cell viability counter screen (AID 1224847; calls by dose curve; also: top concentration of the series differs between compounds; nearly all actives have a fitted effect of over 30% in size)
Summary of the method: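 Quantitative HTS viability measurement: CHO-K1 wild-type cells in serum (10% FBS) medium, short 3 hr drug exposure at 37C with 0.76% DMSO, CellTiter-Glo luminescent detection.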

[16] = qHTS RealTime-Glo MT Cell Viability Assay in HepG2 cells - 24 hour (AID 1224867); also: nearly all actives have a fitted effect of over 50% in size
Summary of the method: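 Real-time, nonlytic viability: 600 HepG2 cells/well mixed with NanoLuc enzyme plus prosubstrate; 5 h settle, compound (DMSO) added by pintool; luminescence monitored over 40 h at 37 C.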

[17] = target: Nuclear receptor subfamily 1 group I member 3 (Homo sapiens) (UniProt Q14994); assay: qHTS assay to identify small molecule antagonists of the constitutive androstane receptor (CAR) signaling pathway (AID 1224838);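 also: HepG2 cells stably expressing hCAR with CYP2B6 luciferase reporter stimulated by CITCO; nearly all actives have a fitted effect of over 40% in size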
Summary of the method: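 Read-out: ONE-Glo luciferase luminescence after 30 min at room temperature. HepG2-CYP2B6-hCAR double-stable cells, compounds in 15-point titration plus 50 nM CITCO final, 24 h at 37 C/5% CO2.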

[18] = qHTS assay to identify small molecule antagonists of the estrogen related receptor (ERR) signaling pathway from Tox21 library (AID 1224848); also: nearly all actives have a fitted effect of over 50% in size
Summary of the method: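 Compounds dissolved in DMSO are pin-transferred onto ERR reporter cells (2,000 per well) that have settled for 6 h at 37 C. Plates then incubate 18 h at 37 C before ONE-Glo luciferase reagent and a luminescence read 30 min later.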

[19] = qHTS assay to identify small molecule agonists of the estrogen related receptor (ERR) signaling pathway from Tox21 library (AID 1224849; calls by dose curve; also: nearly all actives have a fitted effect of over 15% in size); conditions: ERR reporter cell line, ONE-Glo luciferase, 18 h; at 92.4 µM (top of the series) unless noted
Summary of the method: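 Luminescence readout (ONE-Glo, 30 min RT) after 18 h compound exposure at 37 C of NTP-supplied ERR reporter cells; cells were plated 6 h before compound addition by pin tool.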
% is scaled to controls: 0 for no effect and ±100 for the full control effect.

CC(C)[C@H]1CC[C@H](C)C[C@@H]1O
inactive: outcome [1] | outcome [2] | outcome [3] | Potency [4] | outcome [5] | Potency [6] | outcome [7] | outcome [8] | Potency [9] | outcome [10] | outcome [11] | outcome [12] | outcome [13] | outcome [14] | outcome [15] | outcome [16]

O=C(CCCl)NCCc1ccccc1
inactive: outcome [1] | outcome [2] | outcome [3] | Potency [4] | outcome [5] | Potency [6] | outcome [7] | outcome [8] | Potency [9] | outcome [10] | outcome [11] | outcome [12] | outcome [13] | outcome [14] | outcome [16]

Cn1c(=O)c2[nH]c(Br)nc2n(C)c1=O
inactive: outcome [1] | outcome [2] | outcome [3] | Potency [4] | outcome [5] | Potency [6] | outcome [7] | outcome [8] | Potency [9] | outcome [11] | outcome [12] | outcome [13] | outcome [14] | outcome [15] | outcome [16]

CC1CC(=O)CC(C)(C)C1 (stereo unspecified)
inactive: outcome [1] | outcome [2] | outcome [3] | Potency [4] | outcome [5] | Potency [6] | outcome [7] | outcome [8] | outcome [10] | outcome [11] | outcome [12] | outcome [13] | outcome [14] | outcome [16]

CCO[Si](CC)(OCC)OCC
inactive: outcome [1] | outcome [2] | outcome [3] | Potency [4] | outcome [5] | Potency [6] | outcome [7] | outcome [8] | Potency [17] | Potency [9] | outcome [11] | outcome [12] | outcome [13] | outcome [14] | outcome [16]

O=C1OCCO1
inactive: outcome [1] | outcome [2] | outcome [3] | Potency [4] | outcome [5] | Potency [6] | outcome [7] | outcome [8] | Potency [9] | outcome [10] | outcome [12] | outcome [13] | outcome [14] | outcome [15] | outcome [16]

CC(C)(CO)C(O)C(=O)NCCCO (stereo unspecified)
inactive: outcome [1] | outcome [2] | outcome [3] | Potency [4] | outcome [5] | Potency [6] | outcome [7] | outcome [8] | Potency [9] | outcome [10] | outcome [11] | outcome [12] | outcome [13] | Potency [18] | activity change, positive = activation [19] 0.356% | outcome [16]

CCC(C)OC(C)CC (stereo unspecified)
inactive: outcome [1] | outcome [2] | outcome [3] | Potency [4] | outcome [5] | Potency [6] | outcome [7] | outcome [8] | Potency [9] | outcome [10] | outcome [12] | outcome [13] | outcome [14] | outcome [16]

CC(=O)c1cc(C)oc1C
inactive: outcome [1] | outcome [2] | outcome [3] | Potency [4] | outcome [5] | Potency [6] | outcome [7] | outcome [8] | Potency [9] | outcome [10] | outcome [12] | outcome [13] | outcome [14] | outcome [15] | outcome [16]

NCc1ccc(S(N)(=O)=O)cc1
inactive: outcome [1] | outcome [2] | outcome [3] | Potency [4] | outcome [5] | Potency [6] | outcome [7] | outcome [8] | Potency [9] | outcome [10] | outcome [11] | outcome [13] | outcome [15] | outcome [16]

C=CCSSCCC
inactive: outcome [1] | outcome [2] | outcome [3] | Potency [4] | outcome [5] | Potency [6] | outcome [7] | outcome [8] | Potency [17] | Potency [9] | outcome [11] | outcome [12] | outcome [13] | outcome [14] | outcome [15] | outcome [16]

COC(=O)CCCCC(=O)O
inactive: outcome [1] | outcome [2] | outcome [3] | Potency [4] | outcome [5] | Potency [6] | outcome [7] | outcome [8] | Potency [9] | outcome [10] | outcome [11] | outcome [12] | outcome [13] | outcome [14] | outcome [15] | outcome [16]

Nc1nc(-c2ccccc2)c(Br)c(=O)[nH]1
inactive: outcome [1] | outcome [2] | outcome [3] | Potency [4] | outcome [5] | Potency [6] | outcome [7] | Potency [9] | outcome [10] | outcome [11] | outcome [12] | outcome [13] | outcome [14] | outcome [15] | Potency [18] | activity change, positive = activation [19] -6.57% [at 42.5 µM] | outcome [16]

N[C@@H](Cc1ccc(O)cc1)C(=O)O
inactive: activity change, negative = cytotoxicity [1] 2.08% [at 6.97 µM] | activity change, negative = cytotoxicity [2] -0.852% [at 8.39 µM] | activity, negative = inhibition [3] 7.5% [at 8.39 µM] | activation [4] 0.0879% [at 8.36 µM] | viability change, negative = cytotoxic [5] 1.55% [at 8.39 µM] | activity change, negative = inhibition [6] 1.38% [at 10.5 µM] | viability change, negative = cytotoxic [7] -0.95% [at 8.39 µM] | activity, negative = inhibition [17] -4.54% [at 8.39 µM] | activation [9] -2.78% [at 8.39 µM] | activation [11] 8.55% [at 8.39 µM] | activity change, negative = cytotoxicity [12] 2.31% [at 6.97 µM] | activation (H2AX phosphorylation) [13] 0.078% [at 14 µM] | activation [14] -0.522% [at 7.01 µM] | activity change, negative = cytotoxicity [16] -0.685% [at 6.97 µM]

C=C(C)C1CC=C(C)C(=O)C1 (stereo unspecified)
inactive: outcome [1] | outcome [2] | outcome [5] | Potency [6] | outcome [7] | outcome [8] | outcome [10] | outcome [11] | outcome [12] | outcome [13] | outcome [14] | outcome [15] | outcome [16]

CCCCCC(C)O (stereo unspecified)
inactive: outcome [1] | outcome [2] | outcome [3] | Potency [4] | outcome [5] | Potency [6] | outcome [7] | Potency [17] | Potency [9] | outcome [10] | outcome [11] | outcome [12] | outcome [13] | outcome [14] | outcome [15] | outcome [16]
